KDM5B inhibitor = blocks human KDM5B histone demethylase activity | Potency, µM (titrated, usually from 57.7 µM), most hits filed as inhibitors | 220,000 compounds, 2.6% hits | Q9UGL1 | KDM5B demethylase, FDH-coupled NADH fluorescence (FDH is formaldehyde dehydrogenase); active means well fitted inhibition curve with a large enough effect; further: 0% is about no effect; nearly all actives have a fitted effect of over 70% in size
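KDM5BΔAP (200 nM final) in 50 mM HEPES pH 7.5, 0.01% Tween-20 was preincubated 10 min at RT with compound over a concentration range. Substrate mix (H3K4me3 12.5 µM, α-KG 25 µM, Fe²⁺, ascorbate, NAD⁺, FDH) was added, and NADH fluorescence change over 30 min gave dose-response curves.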
* hit, by the source's call; i = inactive. This is one part of a sample in which hits are shown more often than they occur. Potency means the concentration at half of the fitted maximal effect.

SMILES | KDM5B inhibitor
COCCNC(=O)C[C@@H]1C[C@@H](C(C)C)[C@H](CNS(=O)(=O)c2ccc(OC)cc2)C=C1C | 22µM*
O=C(C1CCCCC1)N1CCC2(CC1)NCc1ccccc1NC2=O | i
CCOc1ccccc1-c1nnc(SCC(=O)Nc2ccc3c(c2)OC2(CCCCC2)O3)o1 | i
O=C(c1ccccc1Cl)N1CCC(N(Cc2ccccc2)C2CCOCC2)CC1 | i
FC(F)(F)c1cccc(/C=N/Nc2ccc(Cl)cc2)c1 | i
COc1cccc(-c2ccc(C(=O)NCCCn3ccnc3C(C)C)cn2)c1 | 28µM*
COc1ccc2[nH]c(=O)c(CN3CCOC(CN)C3)cc2c1 (stereo not given) | 25µM*
CN1CC(=O)N(C2CCCNC2)Cc2c1ncnc2N(C)Cc1ccc(F)cc1 (stereo not given) | 22µM*
CCOc1ccc(NC(=O)Cc2c(C)[nH]n(-c3nc(-c4ccc(Cl)cc4)cs3)c2=O)cc1 | i
O=C(O)c1ccc(OCc2nnnn2-c2ccc(Br)cc2)cc1 | i
O=C(CN1CCN(c2ccccn2)CC1)Nc1cccc(Br)c1 | i
O=C(CCn1ccccc1=O)Nc1ccccc1F | i
CC(Oc1ccc(C(=O)c2ccc(F)cc2)cc1)C(=O)N1CCc2ccccc21 (stereo not given) | i
Cc1ccc(NS(=O)(=O)c2ccc(NC(=O)N3CCCCC3)cc2)cc1 | i
O=C(Nc1ccccc1)N1CCC(Oc2ccccc2-c2nc(-c3cnccn3)no2)C1 (stereo not given) | i
C#CCN(C)C(=O)C[C@@H]1c2nc(NC(=O)COC)sc2C[C@@H]2[C@](C)(CO)[C@H](O)CC[C@]21C | i
Cc1cc2c(-c3ccccc3C)nc(-c3c(C)noc3C)cc2[nH]1 | 32µM*
CC(=O)NCc1ccc(C(=O)OC(C)C(=O)C23CC4CC(CC(C4)C2)C3)cc1 (stereo not given) | i
CCN(CC)C(=O)COc1ccc(-c2nnc(Nc3ccccc3)c3ccccc23)cc1 | i
CNC(=O)[C@@H]1CN(C(=O)c2cc3ccccc3[nH]2)C[C@H]1COC | i
CCCCCc1ccc(-c2ccc(C(=O)Oc3ccc(OCCCC)cc3)cc2)nc1 | i
COc1ccc(F)cc1Nc1cnc2ccc(N(C)Cc3cccnc3)nn12 | 32µM*
O=C(/C=C/c1cccc(C(F)(F)F)c1)N1CCN(C(=O)C2CC2)CC1 | i
CC1=C[C@@H](CNC(=O)Nc2cccc(C#N)c2)[C@H](C(C)C)C[C@H]1CC(=O)NCc1ccccn1 | i
CCOC(=O)Cn1c(=O)c2c3c(sc2n(CCCN(C)C)c1=O)CC(C)CC3 (stereo not given) | i
SMILES | KDM5B inhibitor
Cc1cccc(-n2ccnc2SCC(=O)Nc2ccc3c(c2)OCO3)c1 | i
Cc1ccc2c(n1)N(C)[C@H](CO)CCN(CC1CCCCC1)C2 | 35µM*
Cc1ccccc1CNC(=O)CC(C)C | i
COCc1nn2c(=O)c(NC(=O)c3ccc(F)cc3)cnc2s1 | i
FC(F)(F)C1CN(c2cc(N3CCOCC3)ncn2)CCO1 (stereo not given) | i
Cc1cc(C(=O)Nc2ccc(F)cc2C)n(-c2ccccc2)n1 | i
O=C(CCC1CCCN(S(=O)(=O)c2ccccc2)C1)N1CCc2ccccc2C1 (stereo not given) | 22µM*
O=C(Nc1cc(Cl)ccc1-n1cncn1)C1CC(=O)N(c2ccc3c(c2)OCCO3)C1 (stereo not given) | i
O=C(NCc1cnccn1)c1ccc(-c2ncc3cnc(-c4cccc(F)c4)cn23)cc1 | 35µM*
O=C(N[C@H]1CO[C@H]2[C@@H]1OC[C@@H]2Nc1nccc(-c2ccco2)n1)c1ccco1 | 40µM*
CCOC(=O)C1=C(CN(Cc2ccco2)C2CCCC2)NC(=O)NC1c1ccc(C)cc1 (stereo not given) | i
CC(C)C(=O)NCCNC(=O)C1CC=CCC1 (stereo not given) | i
O=C1CC2(CCN(Cc3cccnc3)CC2)Oc2ccccc2N1 | i
O=C(Cc1ccccc1)NCC(=O)NNC(=O)c1nn(-c2ccccc2)c(=O)c2ccccc12 | i
O=C(Nc1cccnc1)c1nc2c(o1)CCN(Cc1ccc3[nH]ccc3c1)CC2 | i
Cc1cccc(NC(=O)CSc2nnc(Cc3ccccc3)n2-n2cccc2)c1 | i
Cc1ccc(NC(=O)c2cnc(-c3ccccc3)nc2-c2ccncc2)c(Br)c1 | i
Cc1nnc(-c2cc(-c3ccsc3)ccn2)n1-c1ccccc1 | i
Cc1nnc(SCC(=O)Nc2sc3c(c2C#N)CCC(C)C3)n1Cc1ccccc1 (stereo not given) | i
COc1cccc(-c2nc(C3CC(=O)N(c4ccc(C)cc4)C3)no2)c1 (stereo not given) | i
COc1ccccc1CN1CCCc2nc(C)nc(-c3ccc(O)cc3)c2C1 | i
CC(C)CNC(=O)c1cc(-c2ccncc2)nc2ccccc12 | i
O=C(O)CSCC(=O)N1CCOCC1 | i
Cc1noc(C)c1-c1cc2cc(C(C)C)oc2c(N2CCS(=O)(=O)CC2)n1 | 32µM*
Cc1cc(C(=O)N2CCC(NC(=O)c3ccncc3)CC2)c2ccccc2n1 | i
SMILES | KDM5B inhibitor
COCCN1C(=O)c2cccn2CC1CNC(=O)c1cccc(F)c1 (stereo not given) | i
N#Cc1c(NC(=O)CSc2nc3ccccc3[nH]2)sc2c1CCCCC2 | i
O=C(c1ccc(OC(F)(F)F)cc1)N1CCC(NS(=O)(=O)c2cccs2)CC1 | i
COc1ccc(CCc2nc3nccc(-c4ccc(F)cc4)n3n2)cc1OC | i
COc1ccc(CC(=O)N2CC[C@@H](CC(=O)O)[C@@H](CC3=NCCc4cc(OC)c(OC)cc43)C2)cc1 | 32µM*
CC(C)NC(=O)c1onc(-c2ccc(Cl)cc2)c1[C@H](C)O | i
CN(CCC(O)c1ccccc1)C(=O)c1ccc2oc(-c3cccc(F)c3)nc2c1 (stereo not given) | 22µM*
COc1ccc2c(c1)CCN=C2C[C@H]1CN(C(=O)c2cccnc2)CC[C@H]1CC(=O)O | 32µM*
COc1cc(-c2nc(-c3c(C)noc3C)cc3c2cc(C)n3C)ccn1 | i
COc1cccc(NC(=O)c2cc(=O)c3cc(C)ccc3o2)c1 | i
CCc1ccccc1NC(=O)CN(C)C(=O)c1nn(-c2ccccc2)c2c1CCC2 | i
CCC(=O)Oc1ccc2c(C)c(Cc3ccccc3)c(=O)oc2c1C | i
O=C(CCC[C@H]1NC[C@@H]2CC1CN(Cc1ccccc1)C2)NCCCc1ccccc1 | 7.1µM*
COc1ccccc1CN1CCCn2nc(C)c(-c3ccccc3[S+](C)(=O)[O-])c21 | i
COc1ccc(NC(=O)c2cnc3c(c2)N(c2ccccc2OC)CCC3)cn1 | i
CCc1c(C)cc(C(=O)N[C@@H]2[C@@H](Cc3ccccc3)[C@H]3OCC[C@@H]23)c(=O)n1C | 28µM*
Cc1ccc(NC(=O)c2nn(-c3ccccc3)c(=O)c3ccccc23)cc1S(=O)(=O)N(C)C | i
CN(C)CCCOC(=O)COc1ccc(Br)cc1 | i
O=C(NCCSCc1ccsc1)C1CC1 | i
CCCCn1nc(C2CCOC2)nc1-c1cnc(NC)nc1 (stereo not given) | 25µM*
O=C(CC1CCCCC1)N1CCN(c2cc(-c3ccccc3)[nH]n2)CC1 | i
COc1ccc(-c2cc(N3CCN(C(=O)c4ccc(N(C)C)cc4)CC3)n[nH]2)cc1 | i
CC1(C)CC(=O)C2=C(C1)Nc1[nH]n(-c3ccccc3)c(=O)c1C2c1ccc(Cl)cc1 (stereo not given) | i
O=C(c1cn2ccccc2n1)N1CCN(c2cccc(Cl)c2)CC1 | i
CC(NC(=O)c1nn(C(C)C)c(=O)c2ccccc12)c1cccs1 (stereo not given) | i
CC(C)NC(=O)CCc1ncc(-c2c(F)cccc2F)o1 | i
CC1=C[C@@H](CN(C)C)[C@H](C(C)C)C[C@H]1Cc1nc2ncc(Cl)cc2[nH]1 | i
